In all, about 33,000 sequences were measured (“E-score (-0.5 to 0.5)”: median about -0.056, highest 2% from about 0.38 on). This excerpt belongs to a sample that is enriched for the highest values.
These sequences were tested against Stb4 (UniProt P50104) (assay: PBM E-score (8-mer binding enrichment) (E-score (-0.5 to 0.5)); higher = stronger / more preferred TF binding). Details: protein concentration: 200 nM; construct: GST-DNA-binding domain.
In short: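 Masliner-normalised scans of fluorescent anti-GST signal were the basis for scoring. That signal came from GST-tagged yeast transcription factors applied at about 100-200 nM to double-stranded universal all-10-mer Agilent arrays on fresh or once-stripped slides. Each ungapped eight-base word, pooled with its reverse complement, received an E-score from the Universal PBM Analysis Suite.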

Chain of UniProt P50104 (P50104 whole entry, the tested form may be a part): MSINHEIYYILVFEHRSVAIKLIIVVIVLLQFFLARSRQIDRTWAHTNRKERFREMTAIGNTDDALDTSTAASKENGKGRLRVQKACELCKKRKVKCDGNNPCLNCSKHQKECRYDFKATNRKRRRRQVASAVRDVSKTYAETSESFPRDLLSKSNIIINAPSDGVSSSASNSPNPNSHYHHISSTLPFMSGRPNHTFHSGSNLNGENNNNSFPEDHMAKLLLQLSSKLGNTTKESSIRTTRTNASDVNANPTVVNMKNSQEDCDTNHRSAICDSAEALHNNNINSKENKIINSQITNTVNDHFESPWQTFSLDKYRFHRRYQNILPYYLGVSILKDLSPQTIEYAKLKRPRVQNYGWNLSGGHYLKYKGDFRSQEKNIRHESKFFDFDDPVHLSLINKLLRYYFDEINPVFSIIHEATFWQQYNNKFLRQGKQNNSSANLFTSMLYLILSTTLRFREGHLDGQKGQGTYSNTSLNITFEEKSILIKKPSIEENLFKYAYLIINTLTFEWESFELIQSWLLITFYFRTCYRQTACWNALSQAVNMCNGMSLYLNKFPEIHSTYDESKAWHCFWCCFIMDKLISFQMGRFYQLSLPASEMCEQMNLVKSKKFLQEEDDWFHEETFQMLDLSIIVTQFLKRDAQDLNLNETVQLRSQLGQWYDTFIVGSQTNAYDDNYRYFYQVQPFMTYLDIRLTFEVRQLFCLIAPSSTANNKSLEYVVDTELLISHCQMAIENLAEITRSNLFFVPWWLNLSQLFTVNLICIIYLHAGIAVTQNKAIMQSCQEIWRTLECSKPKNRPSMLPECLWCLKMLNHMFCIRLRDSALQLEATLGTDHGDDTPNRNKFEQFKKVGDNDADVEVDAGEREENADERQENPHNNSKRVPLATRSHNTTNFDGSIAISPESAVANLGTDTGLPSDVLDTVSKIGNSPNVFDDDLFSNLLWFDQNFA

Sequence | PBM E-score
GGGAAATA | 0.157
GGGAATAA | 0.233
CTATCCAC | -0.0315
TCAGCCGA | 0.385
GGGGAAGA | -0.186
CATCCGAC | 0.455
GAGTCCCC | -0.0682
CGGATGGC | 0.347
GGGAATCA | 0.0543
CAGCCGGG | 0.237
GGGAGACA | 0.146
GCCCGGTA | 0.263
AGGCTCGC | -0.00633
GTGGTCCA | -0.0876
AACATCGT | -0.0992
ATGGCTAA | -0.0251
ATCCTCGA | -0.25
GCCGAGAC | 0.392
ACGCTGAG | -0.29
CTCCATTA | -0.148
AGGATAAA | -0.0635
ATTCCCGC | 0.295

Sequence | PBM E-score
GGAGAGAA | 0.0164
ATTCCGAC | 0.416
GACCTGCC | 0.0159
ATCGGGAG | 0.367
CCGATAAG | 0.269
CATATGAC | -0.132
ATCGGCGC | 0.205
TTCCGAAA | 0.468
ATGCGAGA | -0.117
AGCTCGCA | -0.108
GCGAGTCC | -0.0651
CTACCCAA | -0.209
GCGAAATA | 0.0947
AACGGATA | 0.439
ATCGGAGG | 0.199
CACACCCG | 0.3
CCCGAGAA | 0.44
ACCAATCT | 0.0037
ACCGAGGA | 0.323
GGACTTCA | -0.0404
ACTCCCGA | 0.411
ATAGCCTC | -0.00394

Sequence | PBM E-score
ACGAAGTA | -0.0487
CCCGTCGG | 0.386
CCCGCAGG | 0.115
ACGAGTAG | -0.11
GCATCCGA | 0.466
AGATCCCT | -0.226
CGGGTAGC | 0.37
TAGTAACA | -0.0586
TCAACCGA | 0.291
AGCTCATA | -0.0221
GTCCGAAC | 0.335
CCCGAAGC | 0.371
CACTTCCA | -0.0868
ACTACCCG | 0.401
ACGAGCGG | 0.0575
CCGAGCCG | 0.468
ACGATCCG | 0.399
CCATCACA | -0.197
ATCCCGAG | 0.439
CTTCGGGC | 0.291
CCCGAGTA | 0.383
GAGTCCCA | 0.116

Sequence | PBM E-score
CCCCGAGC | 0.371
AGTCTAAC | -0.163
GTCCGACA | 0.213
CCCCGAAA | 0.34
ACCCGGAG | 0.373
GCCTAGAC | -0.139
ATAGCGTC | -0.209
AGTCGCAT | -0.137
AAATCTCA | -0.0445
ACCAAGAA | -0.0301
AGTTCCTA | 0.00074
ATTTTCGA | -0.256
CCCGAACG | 0.378
ATATCCAG | -0.114
TGAGAACA | -0.212
CGTCTGAG | -0.171
TGATTGCA | -0.0923
AGCACAAC | 0.0479
GTCGGATA | 0.463
ATCTCCGC | 0.151

— the supplement of paper PMC3334620
